From PubChem BioAssay come the findings set out here.

Calls of active or inactive are those of the source.

In assay [1] the test system is PRMT1 (protein arginine N-methyltransferase 1). The assay is described as follows: small molecules binding arginine methyltransferase PRMT1 – biochemical, small-molecule microarray, 635 nm fluorescence, primary screen (AID 1088).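 Also: binding of Prmt1 protein to compounds spotted on small-molecule microarray slides.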 The note with it: higher = more signal.
Assay [2] in a line: growth effects on S. cerevisiae YJM789 – YJM789 clinical isolate, OD600, 24 h, basal, primary screen (AID 1089).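 Also: growth of clinical yeast isolate S. cerevisiae YJM 789 seeded 1000 cells per well; test concentration not given here.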 To be noted: higher = more signal, called active from +8 up or from −8 down.
The nature of assay [3]: S. pombe growth modifiers, basal conditions – strain 972, OD600, 24 h, no modulator, primary screen (AID 1090).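 Also: basal condition with compound alone and no growth modifier present; test concentration not given here.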 To be noted: S. pombe 972 growth, higher = more signal, called active from +8 up or from −8 down.
Assay [4] can be described thus: budding yeast growth modifiers under rapamycin – strain BY4716, OD600, 96 h, primary screen (AID 1091). Also: test concentration not given here. The note with it: S. cerevisiae BY4716 + rapamycin, higher = more signal, called active from +8 up or from −8 down.
The target in assay [5] is Torsin-1A-interacting protein 2 (Homo sapiens) (UniProt Q8NFQ8). The assay is described as follows: small molecules binding lysate-expressed LULL1 – cell lysate, human LULL1 lysate, 635/667 nm fluorescence, primary screen (AID 1092).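 Also: probe is lysate of COS7 cells overexpressing human LULL1; score merges per-feature 667 nm fluorescence with signal-to-noise.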 To be noted: small-molecule microarray, hLULL1 lysate binding, 635 nm fluorescence; higher = more signal.
Torsin-1A-interacting protein 2 (Homo sapiens), sequence (Q8NFQ8 whole entry, looked up): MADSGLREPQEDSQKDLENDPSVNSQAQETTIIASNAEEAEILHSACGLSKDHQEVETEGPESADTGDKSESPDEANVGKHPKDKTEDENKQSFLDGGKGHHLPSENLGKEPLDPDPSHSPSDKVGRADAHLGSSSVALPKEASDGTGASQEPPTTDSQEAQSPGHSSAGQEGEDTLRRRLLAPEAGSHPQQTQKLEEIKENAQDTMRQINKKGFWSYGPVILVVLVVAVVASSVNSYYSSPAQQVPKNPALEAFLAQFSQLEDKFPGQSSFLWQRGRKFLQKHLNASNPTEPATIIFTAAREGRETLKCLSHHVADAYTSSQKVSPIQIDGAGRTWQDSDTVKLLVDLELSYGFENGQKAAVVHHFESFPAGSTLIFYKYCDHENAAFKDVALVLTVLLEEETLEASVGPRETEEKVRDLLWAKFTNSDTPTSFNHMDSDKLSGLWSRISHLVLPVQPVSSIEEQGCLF
Assay [6] is described as follows: optical density change of DRC41 E. coli – strain DRC41, OD650, 24 h, E. coli filamentation project, primary screen (AID 1093).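 Also: MC1000 strain lacking acrAB efflux and sulA so SOS filamentation is blocked; test concentration not given here.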 To be noted: E. coli DRC41 growth, higher = more signal, called active from +8 up or from −8 down.
The nature of assay [7]: probe aLefty2 binding to arrayed compounds – biochemical, biotinylated probe, 635/667 nm fluorescence, primary screen (AID 1094).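 Also: score merges spot fluorescence near 667 nm with spot signal-to-noise ratio.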 The note with it: small-molecule microarray, higher = more signal.
For assay [8], the system named is Noggin (protein binding on small-molecule microarray). The experiment in a line: small molecules binding Noggin protein – biochemical, 635/667 nm fluorescence, primary screen (AID 1095).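 Also: score merges 667 nm feature fluorescence with signal to noise over triplicate slides.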 The note with it: 635 nm fluorescence, higher = more signal.
The target of assay [9] is Neurogenic locus notch homolog protein 3 (Homo sapiens) (UniProt Q9UM47). The assay is described as follows: small molecules binding NOTCH3 protein – biochemical, 635/667 nm fluorescence, primary screen (AID 1096). To be noted: small-molecule microarray, 635 nm fluorescence, higher = more signal.
Neurogenic locus notch homolog protein 3 (Homo sapiens), sequence (Q9UM47 whole entry, looked up): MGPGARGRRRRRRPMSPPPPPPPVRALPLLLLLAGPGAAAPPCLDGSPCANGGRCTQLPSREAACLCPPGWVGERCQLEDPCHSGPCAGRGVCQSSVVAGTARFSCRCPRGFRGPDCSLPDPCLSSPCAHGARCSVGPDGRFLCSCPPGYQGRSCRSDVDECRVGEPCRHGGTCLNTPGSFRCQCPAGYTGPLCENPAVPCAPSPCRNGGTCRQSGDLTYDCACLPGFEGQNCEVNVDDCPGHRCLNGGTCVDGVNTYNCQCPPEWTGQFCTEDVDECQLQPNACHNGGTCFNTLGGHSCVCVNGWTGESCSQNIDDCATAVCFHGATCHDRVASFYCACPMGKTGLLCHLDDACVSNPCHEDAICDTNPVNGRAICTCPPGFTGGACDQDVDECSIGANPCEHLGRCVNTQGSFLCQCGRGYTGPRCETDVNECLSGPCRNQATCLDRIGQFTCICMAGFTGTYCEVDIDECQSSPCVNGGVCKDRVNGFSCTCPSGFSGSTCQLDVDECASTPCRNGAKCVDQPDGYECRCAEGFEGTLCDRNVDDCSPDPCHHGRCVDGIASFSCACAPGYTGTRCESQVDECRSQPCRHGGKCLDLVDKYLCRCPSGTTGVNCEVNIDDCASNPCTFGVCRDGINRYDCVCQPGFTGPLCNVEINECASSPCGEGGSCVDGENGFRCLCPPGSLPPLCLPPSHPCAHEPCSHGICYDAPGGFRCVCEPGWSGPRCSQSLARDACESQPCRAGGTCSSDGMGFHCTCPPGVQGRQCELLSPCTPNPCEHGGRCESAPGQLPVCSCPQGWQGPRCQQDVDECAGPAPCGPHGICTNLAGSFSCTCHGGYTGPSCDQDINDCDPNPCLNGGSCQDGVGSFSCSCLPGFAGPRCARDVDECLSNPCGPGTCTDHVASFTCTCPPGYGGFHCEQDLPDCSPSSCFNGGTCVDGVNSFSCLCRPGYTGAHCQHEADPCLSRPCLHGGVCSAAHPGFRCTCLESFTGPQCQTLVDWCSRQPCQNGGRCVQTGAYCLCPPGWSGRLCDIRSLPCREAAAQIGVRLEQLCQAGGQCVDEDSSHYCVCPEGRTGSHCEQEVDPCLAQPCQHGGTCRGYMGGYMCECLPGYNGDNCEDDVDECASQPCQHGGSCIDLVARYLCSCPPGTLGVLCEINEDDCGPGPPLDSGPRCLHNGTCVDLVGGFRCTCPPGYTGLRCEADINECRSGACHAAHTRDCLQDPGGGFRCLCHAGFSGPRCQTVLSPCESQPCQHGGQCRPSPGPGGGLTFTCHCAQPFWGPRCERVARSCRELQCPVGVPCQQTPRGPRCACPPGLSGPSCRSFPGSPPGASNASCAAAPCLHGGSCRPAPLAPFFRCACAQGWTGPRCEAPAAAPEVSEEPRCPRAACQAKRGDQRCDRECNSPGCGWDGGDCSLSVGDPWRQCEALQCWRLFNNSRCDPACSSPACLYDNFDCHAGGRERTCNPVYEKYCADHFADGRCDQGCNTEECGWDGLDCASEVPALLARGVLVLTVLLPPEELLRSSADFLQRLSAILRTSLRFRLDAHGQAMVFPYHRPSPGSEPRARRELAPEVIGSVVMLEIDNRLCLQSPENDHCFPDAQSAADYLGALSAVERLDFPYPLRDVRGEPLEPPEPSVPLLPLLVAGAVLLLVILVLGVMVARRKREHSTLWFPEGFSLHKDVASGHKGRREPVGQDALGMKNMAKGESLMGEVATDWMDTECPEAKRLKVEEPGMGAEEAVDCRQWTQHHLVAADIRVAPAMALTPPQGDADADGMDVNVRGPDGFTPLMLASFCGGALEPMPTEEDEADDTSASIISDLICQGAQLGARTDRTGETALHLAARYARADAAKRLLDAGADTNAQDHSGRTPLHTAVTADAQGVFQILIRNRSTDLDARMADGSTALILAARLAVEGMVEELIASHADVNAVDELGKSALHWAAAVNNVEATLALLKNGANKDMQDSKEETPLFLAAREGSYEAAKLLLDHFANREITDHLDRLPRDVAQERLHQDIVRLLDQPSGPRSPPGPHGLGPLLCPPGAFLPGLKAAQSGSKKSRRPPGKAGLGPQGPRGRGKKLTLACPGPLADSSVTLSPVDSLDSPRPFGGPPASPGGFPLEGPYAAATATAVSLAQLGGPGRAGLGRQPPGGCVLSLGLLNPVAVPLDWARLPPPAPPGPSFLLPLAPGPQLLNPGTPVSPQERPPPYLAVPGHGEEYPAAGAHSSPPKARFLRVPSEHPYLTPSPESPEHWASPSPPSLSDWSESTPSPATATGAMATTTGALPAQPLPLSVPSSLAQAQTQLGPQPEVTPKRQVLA
Assay [10] can be described thus: probe aEGFR binding to arrayed compounds – biochemical, biotinylated probe, 635/667 nm fluorescence, primary screen (AID 1097).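 Also: probe is a biotinylated anti-EGFR antibody binding compounds printed on slides; score combines fluorescence near 667 nm and signal to noise of each spot.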 The note with it: small-molecule microarray, higher = more signal.
Assay [11] deals with Plasmodium falciparum Sir2 (PF13_0152, Sir2A). The assay is described as follows: Plasmodium falciparum Sir2A binding compounds – biochemical, small-molecule microarray, 635 nm fluorescence, primary screen (AID 1098).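 Also: score merges spot fluorescence intensity with its signal-to-noise ratio.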 To be noted: fluorescence 635 nm, higher = more signal.
The nature of assay [12]: probe aDKK1 binding to arrayed compounds – biochemical, biotinylated probe, 635/667 nm fluorescence, primary screen (AID 1099).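 Also: score merges 667nm spot fluorescence with signal to noise across triplicate slides; reference of the scale not given here.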 The note with it: small-molecule microarray, higher = more signal.
The nature of assay [13]: probe aCHRDL2 binding to arrayed compounds – biochemical, biotinylated probe, 635/667 nm fluorescence, primary screen (AID 1100). To be noted: small-molecule microarray, higher = more signal.
A short description of assay [14]: change in splice reporter luminescence, either direction, cell-based, HEK293, spliceosome inhibition project, primary screen (AID 1101).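 Also: HEK293 cells carrying a splicing-competent luciferase reporter gene; test concentration not given here.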 The note with it: HEK293 splicing luciferase reporter, 24 h, higher = more signal, called active from +8 up or from −8 down. For orientation: In a reporter assay the amount or activity of a reporter protein is the signal.
Assay [15] deals with Fibroblast growth factor 10 (Homo sapiens) (UniProt O15520). The experiment in a line: compounds binding fibroblast growth factor 10 – biochemical, small-molecule microarray, 635 nm fluorescence, primary screen (AID 1102). The note with it: FGF10 binding, fluorescence 635 nm, higher = more signal.
Fibroblast growth factor 10 (Homo sapiens), sequence (O15520 whole entry, looked up): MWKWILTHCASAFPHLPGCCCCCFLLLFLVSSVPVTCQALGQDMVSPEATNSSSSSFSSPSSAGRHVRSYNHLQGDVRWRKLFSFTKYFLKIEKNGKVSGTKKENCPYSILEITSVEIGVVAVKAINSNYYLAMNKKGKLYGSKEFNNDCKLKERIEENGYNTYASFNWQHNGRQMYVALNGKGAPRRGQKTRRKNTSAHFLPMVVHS
The subject of assay [16] is glycogen synthase kinase-3 (GSK3A per assay name; protocol says GSK3B). The assay is described as follows: compounds binding glycogen synthase kinase-3 – biochemical, small-molecule microarray, 635 nm fluorescence, GSK3A, primary screen (AID 1103). Also: the record names both GSK3A and GSK3B. The note with it: fluorescence 635 nm, higher = more signal.
Assay [17] addresses Epidermal growth factor receptor (Homo sapiens) (UniProt P00533). The experiment in a line: compounds binding epidermal growth factor receptor – biochemical, small-molecule microarray, 635 nm fluorescence, primary screen (AID 1104).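 Also: score merges 667 nm emission intensity with spot signal to noise over triplicate slides.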 The note with it: EGFR binding, higher = more signal.
Assay [18] has as its target Follistatin-related protein 3 (Homo sapiens) (UniProt O95633). The assay is described as follows: compounds binding follistatin-related protein 3 – biochemical, small-molecule microarray, 635 nm fluorescence, primary screen (AID 1105).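 Also: score merges emission near 667 nm and signal to noise per printed spot across three slides.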 To be noted: FSTL3 binding, higher = more signal.
Assay [19] concerns the target Dickkopf-related protein 1 (Homo sapiens) (UniProt O94907). The assay is described as follows: small molecules binding DKK1 protein – biochemical, small-molecule microarray, 635 nm fluorescence scan, primary screen (AID 1106).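 Also: score merges emission near 667 nm with signal to noise over three replicate slides.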 To be noted: higher = more signal.
For assay [20], the system named is Inhibin beta A chain (activin A). The assay is described as follows: small molecules binding activin A – biochemical, small-molecule microarray, 635 nm fluorescence scan, primary screen (AID 1107).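 Also: mouse activin A protein probed at 4.33 µg/mL on printed slides; score merges bound-protein fluorescence near 667 nm with spot signal-to-noise.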 To be noted: INHBA, higher = more signal.

Epidermal growth factor receptor (Homo sapiens), sequence (P00533 whole entry, looked up): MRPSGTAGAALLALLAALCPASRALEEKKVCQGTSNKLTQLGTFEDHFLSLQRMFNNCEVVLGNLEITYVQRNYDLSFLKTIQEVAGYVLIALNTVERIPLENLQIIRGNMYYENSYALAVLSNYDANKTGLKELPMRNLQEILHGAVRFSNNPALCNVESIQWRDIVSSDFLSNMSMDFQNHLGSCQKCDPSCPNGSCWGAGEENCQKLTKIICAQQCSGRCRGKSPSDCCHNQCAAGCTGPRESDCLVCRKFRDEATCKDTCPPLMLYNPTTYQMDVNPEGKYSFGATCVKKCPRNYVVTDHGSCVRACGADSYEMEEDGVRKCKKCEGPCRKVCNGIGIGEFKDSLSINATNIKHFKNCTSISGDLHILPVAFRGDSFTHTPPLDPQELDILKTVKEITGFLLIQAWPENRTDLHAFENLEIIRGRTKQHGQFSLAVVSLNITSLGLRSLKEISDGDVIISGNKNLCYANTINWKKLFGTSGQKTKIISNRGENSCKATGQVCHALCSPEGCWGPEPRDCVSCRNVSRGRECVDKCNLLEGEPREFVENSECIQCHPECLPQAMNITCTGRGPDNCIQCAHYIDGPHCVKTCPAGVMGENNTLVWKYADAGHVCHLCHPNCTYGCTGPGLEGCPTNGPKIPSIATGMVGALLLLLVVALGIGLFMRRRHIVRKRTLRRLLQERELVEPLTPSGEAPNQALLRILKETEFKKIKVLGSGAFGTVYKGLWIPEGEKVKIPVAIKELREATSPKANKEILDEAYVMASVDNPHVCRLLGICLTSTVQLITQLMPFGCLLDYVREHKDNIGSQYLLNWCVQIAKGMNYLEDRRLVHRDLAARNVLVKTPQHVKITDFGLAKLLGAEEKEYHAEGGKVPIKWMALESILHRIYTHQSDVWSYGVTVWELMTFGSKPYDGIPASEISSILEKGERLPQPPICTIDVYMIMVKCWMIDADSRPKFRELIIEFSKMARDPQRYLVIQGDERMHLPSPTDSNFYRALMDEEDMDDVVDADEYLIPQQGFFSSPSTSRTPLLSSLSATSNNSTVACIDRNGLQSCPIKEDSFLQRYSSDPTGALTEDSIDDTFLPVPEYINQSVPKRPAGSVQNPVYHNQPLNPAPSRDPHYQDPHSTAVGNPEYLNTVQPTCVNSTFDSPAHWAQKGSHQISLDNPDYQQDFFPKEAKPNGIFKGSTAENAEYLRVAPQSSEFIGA
Follistatin-related protein 3 (Homo sapiens), sequence (O95633 whole entry, looked up): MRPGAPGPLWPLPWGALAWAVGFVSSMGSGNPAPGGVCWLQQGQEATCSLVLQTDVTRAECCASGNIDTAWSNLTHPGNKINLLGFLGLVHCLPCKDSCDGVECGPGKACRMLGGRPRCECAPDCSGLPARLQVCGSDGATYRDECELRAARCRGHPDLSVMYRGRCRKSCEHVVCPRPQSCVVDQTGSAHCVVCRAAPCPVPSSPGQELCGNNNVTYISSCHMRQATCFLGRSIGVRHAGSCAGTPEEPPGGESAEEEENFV
Dickkopf-related protein 1 (Homo sapiens), sequence (O94907 whole entry, looked up): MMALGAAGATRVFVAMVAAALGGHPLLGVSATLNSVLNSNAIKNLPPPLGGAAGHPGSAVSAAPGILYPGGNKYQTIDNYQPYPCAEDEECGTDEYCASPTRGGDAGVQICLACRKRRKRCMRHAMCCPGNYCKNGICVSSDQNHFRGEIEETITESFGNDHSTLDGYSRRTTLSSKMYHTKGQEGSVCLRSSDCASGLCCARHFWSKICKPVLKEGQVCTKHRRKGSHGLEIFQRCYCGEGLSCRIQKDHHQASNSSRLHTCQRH

In the case of `Cc1ccc(S(=O)(=O)N[C@H]2COC(=O)CC=C[C@@H](C)COC(=O)CC=C[C@@H]2C)cc1`, the composite z-score in assay [1] was 0.683; in [5] it was -0.953; in assay [7], 0.296; in assay [8] it was 1.8; in assay [9] it was -0.207; in [10], -0.281. Besides, the composite z-score in [11] was 0.549; in assay [12] it was -0.789; in [13], -1.26; in [15] it was 0.813; in assay [16] it was 0.448; in assay [17], 0.823. The composite z-score in assay [18] is 1.4; in [19], 2.04; in assay [20], 1.36. The z-score in assay [2] is 0.611 (inactive); in assay [3], 0.174 (inactive); in assay [4], 0.247 (inactive); in assay [6], 0.682 (inactive); in assay [14], 0.597 (inactive).
Take `CON=C[C@@H](C)[C@H](OCc1ccccc1)C(C)C`: the composite z-score in assay [1] was -1.25; in assay [5], -0.618; in assay [7], -0.149; in [8], 0.314; in assay [9] it was -0.154; in assay [10] it was -0.158. Moreover, the composite z-score is -0.187 in [11]; -0.152 in [12]; -0.225 in assay [13]; 0.0578 in assay [15]; -0.594 in assay [16]; 0.327 in [17]. Further, the composite z-score came out at 0.122 in [18], 0.312 in assay [19] and 0.216 in assay [20]. Besides, the z-score in [2] is 0.0195 (inactive); in [3], -0.596 (inactive); in assay [4], 0.772 (inactive); in assay [6] it was -0.718 (inactive); in [14] it was -0.829 (inactive).
`COC(=O)CC=C[C@@H](C)[C@@H](C=NOC[C@H]1O[C@H](c2ccccc2)C=C[C@@H]1Oc1ccc(OC)cc1)OC`: the composite z-score in assay [1] was -0.356; in assay [5] it was -0.072; in assay [7] it was -0.258; in assay [8] it was 0.0133; in [9] it was -1.13; in [10] it was -0.253. Also, the composite z-score in assay [11] is -0.67; in [12] it was -0.242; in [13], -0.212; in assay [15] it was 0.268; in assay [16] it was -0.393; in [17] it was -0.587. Besides, the composite z-score was 0.173 in [18], -0.0407 in assay [19] and 0.807 in assay [20]. For the same molecule, the z-score in assay [2] is -0.337 (inactive); in assay [3], 0.427 (inactive); in [4] it was 0.439 (inactive); in [6] it was -0.19 (inactive); in assay [14], -0.194 (inactive).
Regarding `CCN1C(=O)[C@H]2[C@H]3[C@H](O)[C@H](O)CC(=NOC[C@H]4O[C@H](c5ccccc5)C=C[C@@H]4Oc4ccc(OC)cc4)[C@@H]3CC[C@H]2C1=O`, the composite z-score in [1] was 1.28; in assay [5], 0.996; in assay [7] it was -0.0271; in assay [8], 0.738; in assay [9], 1.11; in assay [10], -0.0085. Besides, the composite z-score in [11] was 0.605; in [12] it was 0.0709; in assay [13], -0.187; in assay [15], 0.809; in assay [16] it was 0.62; in assay [17], 0.452. Further, the composite z-score in [18] was 0.616; in assay [19], 0.85; in [20], -0.0495. Further, the z-score in assay [2] was -0.125 (inactive); in assay [3], -0.653 (inactive); in assay [4] it was -0.175 (inactive); in [6] it was 0.964 (inactive); in [14], 0.387 (inactive).
Turning to `O=C1CCCC=C1C(O)CCCCBr` (stereo not given), the composite z-score was -0.25 in [1]; 1.7 in assay [5]; 0.263 in [7]; 1.03 in [8]; 0.474 in assay [9]; -0.0742 in assay [10]. Also, the composite z-score in assay [11] was 1.09; in assay [12], 0.763; in assay [13], 0.653; in assay [15] it was 0.404; in [16], -0.115; in [17], 0.0038. Moreover, the composite z-score is 1.18 in assay [18], 0.945 in assay [19] and 1.26 in assay [20]. For the same molecule, the z-score was -3.03 (inactive) in assay [2]; -20.8 (active) in assay [3]; -1.04 (inactive) in assay [4]; 0.518 (inactive) in assay [6]; -0.793 (inactive) in assay [14].
